Source: PubChem BioAssay (National Center for Advancing Translational Sciences (NCATS))
A selection: hits, their analogues and other compounds. The true share with any hit is near 18%.
TDP1 block = inhibitors of human tyrosyl-DNA phosphodiesterase TDP1. recombinant TDP1, AlphaScreen DNA substrate cleavage. Potency, µM (titrated, usually from 130 µM), most hits filed as inhibitors. 350,000 compounds, 0.28% hits. AID 485290; further: nearly all actives have a fitted effect of over 40% in size
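Recombinant human Tdp1 (E. coli-expressed, 1 nM final) preincubated with compounds 15 min at room temperature, then 5'-biotin/3'-phosphotyrosine-FITC DNA substrate (15 nM final) added for 5 min. AlphaScreen beads (10 ug/ml final) added 10 min; cleavage lowers signal.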
IL-1B inflam inh = inflammasome signaling inhibition, IL-1 beta readout. THP-1 LPS/ATP IL-1B secretion, AlphaLISA, 16 h; hits give low values. activity change, % at 57.5 µM. 360,000 compounds, 4.7% hits. AID 743279; in the data active means activity change below about -50%; inconclusive means mostly about -30% to -49%
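THP-1 cells pretreated 1 hr with compounds (up to 57.5 uM final), then stimulated with LPS (250 ng/mL final) plus ATP (1.25 mM final); secreted IL-1B measured by AlphaLISA after 16 hr, decreased signal indicating inhibition.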
HepG2 tox = HepG2 cytotoxicity, counter-screen for TGF-b inhibitors | HepG2 CAGA-GFP viability, ATP luminescence, 18 h | Potency, µM (top dose mostly 46.1 µM), usual class: cytotoxic | 410,000 compounds, 0.76% hits | AID 588856
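CellTiter-Glo luminescence gave cytotoxicity after 18 hours at 37 degrees C. The cells were HepG2 CAGA-GFP in 1% FBS DMEM, stimulated with 500 pg/mL TGF-beta after compound addition. %Activity was normalised to no-cell wells (complete cell-killing) and DMSO (no toxicity), and curves were fitted and classified.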
DT40 TDP1 CPT = DT40-hTDP1 cell growth loss with CPT; Potency, µM (highest dose often 46.2 µM), usual class: inhibitors; chicken DT40 Tdp1-/-;hTDP1 cells + 20 nM CPT, ATP luminescence, 48 h; 420,000 compounds, 12% hits; further: nearly all actives have a fitted effect of over 55% in size
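Chicken DT40 Tdp1-/- cells stably complemented with human TDP1 were seeded at 400 cells/well in medium containing 20 nM camptothecin, exposed to pin-transferred compounds, and grown at 37 °C for at least 48 hr. Viability was read as ATP luminescence.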
TDP1 cell noCPT = qHTS for Inhibitors of human tyrosyl-DNA phosphodiesterase 1 (TDP1): qHTS in cells in absence of CPT; DT40 Tdp1-/- hTDP1 cells, no CPT, ATP luminescence, 48 h; Potency, µM (titrated, usually from 46.2 µM), hits mostly inhibitors; 420,000 compounds, 15% hits; further: nearly all actives have a fitted effect of over 55% in size
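Seeded 400 DT40-hTDP1 cells/well (vehicle DMSO, no 20 nM CPT); pinned compounds; ≥48 hr at 37 °C; CellTiter-Glo luminescence as viability measure.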
TGFb SMAD3 inh = TGF-b pathway inhibition; HepG2 CAGA-GFP TGF-b/SMAD3 reporter, GFP fluorescence, 18 h; TGF-beta stimulated, 500 pg/mL final; Potency, µM (highest dose often 46.1 µM), actives largely listed as inhibitors; 410,000 compounds, 1.2% hits; further: nearly all actives have a fitted effect of over 65% in size
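HEPG2 CAGA-GFP reporter cells (1000/well, DMEM with 1% FBS) received compounds, then recombinant TGF-beta at 500 pg/mL final for 18 hours at 37 degrees C. Per-cell GFP summed per well was normalised to unstimulated and stimulated DMSO controls before curve fitting.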
Numbers stand for hits; i = inactive; ? = inconclusive; nt = no result given; [ ] = remark or other dose. Unless noted, the call rests on the fitted dose curve; in most records, active means well fitted curve in the direction sought with a large enough effect; inconclusive means small, poorly fitted or top-dose-only effect, or another doubt; inactive means no such curve, though single readings can be large; an effect the other way counts as inactive or inconclusive.

SMILES	TDP1 block	IL-1B inflam inh	HepG2 tox	DT40 TDP1 CPT	TDP1 cell noCPT	TGFb SMAD3 inh
COCCn1c(SCc2ccccc2F)nc2c([nH]c3ccccc32)c1=O	i	nt	i	?	?	i
CC(C)(C)c1ccc(C(=O)O/N=C(\N)Cc2cccs2)cc1	nt	i	i	?	?	i
COCCNC(=O)c1ccc(CSCc2cccc(Cl)c2)o1	nt	i	i	?	?	i
COCCNC(=O)c1ccc(N2CC3CC(C2)c2cccc(=O)n2C3)c(NC(=O)c2ccc(Br)o2)c1 (stereo not drawn)	i	i	i	i	i	i
COc1ccccc1C(=O)Nc1ccnn1C1CCN(Cc2ncc[nH]2)CC1	i	i	i	i	i	i
CC1(OC(=O)CCc2ccccc2)C(=O)C=C2C=C(c3ccc(C#N)cc3)N(Cc3ccccc3)C=C2C1=O (stereo not drawn)	i[12.3 µM]	i	i	18µM	?	i
C[C@@H](CSc1ccccc1)CN1CC[C@H](C(C)(C)C)CCC1=O	nt	i	i	?	18µM	?
Cc1ccc(S(=O)(=O)N2CCN(C(=O)CCn3cncn3)CC2)cc1C	nt	i	i	i	i	i
O=c1c2ccccc2c(-c2cccc(C(F)(F)F)c2)nn1-c1ccccc1	i	i	i	?	?	i
O=C(N/N=C/c1ccc2c(c1)OCO2)c1ccc(COc2cccc3cccnc23)cc1	i	i	i	?	26µM	i
O=C(C1CCN(S(=O)(=O)c2ccccc2F)CC1)N1CCN(Cc2ccc3c(c2)OCO3)CC1	i	i	i	21µM	?	i
O=C(Cn1nc(Cl)nc1Cl)c1ccc2c(c1)OCCO2	i	?	i	5.2µM	13µM	i
O=C(Nc1ccccc1N1CCOCC1)c1cc(-c2ccco2)nc2ccccc12	i	i	i	20.6µM	20.6µM	i
Cc1ccc(NC(=O)CSCC(=O)N(C)CC(=O)Nc2cccc3ccccc23)cc1	nt	i	i	i	i	i
CCOc1ccc(NC(=O)c2nc(S(=O)(=O)Cc3ccccc3F)ncc2Cl)cc1	i	nt	6.31µM	0.366µM	0.326µM	3.16µM
Cc1ccc([C@@H]2[C@@H]3C(=O)N(c4ccccc4)C(=O)[C@@H]3[C@]3(C)C(=O)N(Cc4ccc(-c5ccccc5)cc4)CC(=O)N23)o1	nt	i	i	18.4µM	?	i
COc1ccc(/C=N/n2c(C3CCCCC3)n[nH]c2=S)c(OC)c1	nt	i	i	i	?	i
CC12C=CC(=O)C=C1CCC1C3CCC(O)(C(=O)CO)C3(C)CC(O)C12F (stereo not drawn)	nt	-57	i	i	i	i
COc1ccc(N(CC(=O)NC2CCCCC2)C(=O)c2ccc(C)s2)c(OC)c1	i[0.0935 µM]	?	i	?	?	i
COc1ccc2nc(N3C(=O)C(O)=C(C(=O)c4ccco4)C3c3ccc(C)o3)sc2c1 (stereo not drawn)	i	i	i	i	18.4µM	i
CCCCc1ccc(NC(=O)N2CCN(c3cc(C)nc4ccccc34)CC2)c(C)c1	nt	-66.9	i	?	?	?
Cc1ccccc1NC(=O)NCC1CCN(c2ccc(S(=O)(=O)N3CCOCC3)cc2)CC1	i	i	i	23.1µM	20.6µM	i
O=C(NC(=S)NNC(=O)c1cnccn1)c1ccc(F)cc1	i	i	i	3.3µM	5.2µM	i
CCN(C(=O)Cn1nc(Cc2cccnc2)c2ccccc2c1=O)c1ccccc1F	i	nt	i	?	i	?
Cc1ccc(N(CCC#N)C(=O)CSc2nnc3ccccn23)cc1	i	i	i	i	i	i
COc1ccccc1-c1nc(C(N)=O)c2[nH]c(=O)n(-c3cccc(C)c3)c2n1	i	i	i	?	?	i
Cc1ccc(-n2c(/C=C/c3c(C)n(C)c4ccccc34)nc3ccccc3c2=O)cc1	i[2.28 µM]	nt	i	i	i	i
COc1ccc(NC(=O)CCCN2C(=O)C3CC=CCC3C2=O)cc1 (stereo not drawn)	i	i	i	i	i	i
COc1ccc(Cn2c(-c3ccc(OC)cc3)nc3c(c(=O)c4ccccc4n3C)c2=O)cc1	i	nt	nt	nt	nt	nt
